Measurements: the supplement of paper PMC8975748
Counter-ions that a name gives are not always drawn.

test system: Saccharomyces cerevisiae BY4741 SeMeCo community; assay: z-score of subpopulation abundance vs DMSO median, subpopulation auxotrophic for H; higher = larger share of this subpopulation than in DMSO controls; conditions: 10 µM; 24 h; SM minimal medium; subpopulation (auxotrophy): H
Experimental: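 Fluorescent four-plasmid SeMeCo (self-establishing metabolically cooperating S. cerevisiae BY4741 community; plasmids pH-mRuby2, pL-mWasabi, pU-eCFP, pM-TagRFP657) was grown 24 h in minimal SM medium with each Selleck FDA-approved drug at 10 µM in 384-well plates. Cells were fixed and imaged by high-content confocal microscopy. For each auxotrophic subpopulation (and the prototroph), a z-score gives the deviation from the DMSO vehicle-control population median.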

SMILES	z-score of subpopulation abundance
CC(=O)OCC1=C(C(=O)O)N2C(=O)C(N)C2SC1 (centres undefined) [7-Aminocephalosporanic acid]	0.4
O=[N+]([O-])C(Br)(CO)CO [Bronopol]	-0.52
Cc1cc(C(C#N)c2ccc(Cl)cc2)c(Cl)cc1NC(=O)c1cc(I)cc(I)c1O (centres undefined) [Closantel]	-0.23
CN(C)C(=O)Oc1cccc([N+](C)(C)C)c1 [Neostigmine Bromide]	0.03
NC(=O)CN1CCCC1=O [Piracetam]	1.01
CC(C)(O)C(Cl)(Cl)Cl [Chlorobutanol]	-0.15
CC(C)N(CCC(C(N)=O)(c1ccccc1)c1ccccn1)C(C)C (centres undefined) [Disopyramide]	1.28
CN[C@@H]1[C@@H](O)[C@@H](O[C@@H]2[C@@H](O)[C@H](O[C@H]3O[C@H]([C@@H](C)O)[C@@H](O)[C@H](O)[C@H]3N)[C@@H](N)C[C@H]2N)OC[C@]1(C)O [Geneticin (G418 Sulfate)]	-0.21
CN(C)[C@@H]1C(=O)C(C(N)=O)=C(O)[C@@]2(O)C(=O)C3=C(O)c4c(O)cccc4[C@@](C)(O)[C@H]3[C@H](O)[C@@H]12 [Oxytetracycline (Terramycin)]	1.45
CC[C@H]1[C@@H]2C[C@H]3[C@@H]4N(C)c5ccccc5[C@]45C[C@@H]([C@@H]2[C@H]5O)N3[C@@H]1O [Ajmaline]	-0.87
CCCCCCCCCCCCCCCC[n+]1ccccc1 [Cetylpyridinium Chloride]	19.3
CNC1CC(N)C(O)C(OC2OC(CO)C(O)C3OC4(OC(C(N)CO)C(O)C(O)C4O)OC23)C1O (centres undefined) [Hygromycin B]	-0.88
CN(C)C(=O)Oc1ccc[n+](C)c1 [Pyridostigmine Bromide]	0.16
C[N+]12CCC(CC1)C(OC(=O)C(O)(c1ccccc1)c1ccccc1)C2 (centres undefined) [Clidinium Bromide]	-0.48
COc1ccc2[nH]cc(CCN)c2c1 [5-Methoxytryptamine]	-0.85
CCN(C)C(=O)Oc1cccc([C@H](C)N(C)C)c1 [Rivastigmine]	-0.34
NCCc1c[nH]c2ccc(O)cc12 [Serotonin HCl]	-1.54

SMILES	z-score of subpopulation abundance
Nc1ccncc1 [4-Aminopyridine]	-0.01
CC(NC(C)(C)C)C(=O)c1cccc(Cl)c1 (centres undefined) [Amfebutamone (Bupropion) HCl]	-0.63
CCCN1C[C@H](CSC)C[C@@H]2c3cccc4[nH]cc(c34)C[C@H]21 [Pergolide Mesylate]	-0.28
O=c1[nH]c2ccccc2n1CCCN1CCC(n2c(=O)[nH]c3cc(Cl)ccc32)CC1 [Domperidone]	0.24
NCC(O)c1ccc(O)cc1 (racemic) [(+,-)-Octopamine HCl]	-1.07
CC[C@@H](C(N)=O)N1CCCC1=O [Levetiracetam]	-0.46
Nc1nc(N)nc(NC2CC2)n1 [Cyromazine]	0.14
CCOC(=O)Nc1ccc(NCc2ccc(F)cc2)cc1N [Retigabine 2HCl]	1.44
N#Cc1nn(-c2c(Cl)cc(C(F)(F)F)cc2Cl)c(N)c1[S+]([O-])C(F)(F)F (centres undefined) [Fipronil]	0.48
O=c1cccc2n1C[C@@H]1CNC[C@H]2C1 [Cytisine]	-0.04
CCC1=C[C@H]2CN3CCc4c([nH]c5ccccc45)[C@](C(=O)OC)(C2)[C@H]13 [Catharanthine]	-0.99
C[C@H]1O[C@H](O[C@H]2[C@H](O)[C@@H](O)[C@@H](O)[C@H](O)[C@@H]2O)[C@@H](N)C[C@@H]1NC(=N)C(=O)O [Kasugamycin hydrochloride]	0.49
Oc1cccc2cccnc12 [8-Hydroxyquinoline]	0.93
CCOC(=O)Nc1ccc(NCc2ccc(F)cc2)cc1N [Retigabine]	1.45
CN1[C@@H]2C[C@@H](OC(=O)[C@H](CO)c3ccccc3)C[C@H]1[C@@H]1O[C@@H]12 [Scopolamine HBr trihydrate]	-0.46
CN1[C@@H]2C[C@@H](OC(=O)[C@H](CO)c3ccccc3)C[C@H]1[C@@H]1O[C@@H]12 [Scopolamine HBr]	-0.96
C[N+]1(C)[C@@H]2C[C@@H](OC(=O)[C@H](CO)c3ccccc3)C[C@H]1[C@@H]1O[C@@H]12 [Methscopolamine]	0.28
